Bead autofluor = counter-screen for toxin protease inhibitors: compound fluorescence. compound autofluorescence counterscreen, microsphere flow cytometry; hits give high values. fluorescence intensity (concentration not given with the values). hit rate 3.1% among 360,000; in the data active = fluorescence intensity above about 16000; inconclusive = no clear call, values can overlap the other calls
BoNT-F LC inh = blocks Botulinum neurotoxin F light chain protease | hit rate 0.22% among 360,000 | AID 588497 | Multiplex microsphere protease cleavage assay, flow cytometry | inhibition, % at 10 µM; in the data active = inhibition above about 35%, passing the limit was not always enough; inconclusive = no clear call, values can overlap the other calls
FBA Mtb inh = Mtb fructose-bisphosphate aldolase inhibition. inhibition, % at 1 µM. purified M. tuberculosis FBA, fluorescence read-out. P9WQA3. hit rate 2.3% among 360,000; in the data active = inhibition above about 27%
Target sequence (P9WQA3 whole entry, looked up): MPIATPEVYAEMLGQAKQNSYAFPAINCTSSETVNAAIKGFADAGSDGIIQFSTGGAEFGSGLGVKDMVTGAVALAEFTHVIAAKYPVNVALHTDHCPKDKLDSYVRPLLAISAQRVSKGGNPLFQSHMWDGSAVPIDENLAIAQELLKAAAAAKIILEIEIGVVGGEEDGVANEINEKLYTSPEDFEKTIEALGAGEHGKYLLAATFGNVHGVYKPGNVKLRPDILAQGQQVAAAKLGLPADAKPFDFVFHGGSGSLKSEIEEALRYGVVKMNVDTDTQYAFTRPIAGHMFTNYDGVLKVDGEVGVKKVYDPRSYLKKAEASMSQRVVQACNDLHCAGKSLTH
GDH-TPI counter = inhibits GDH-TPI coupling enzymes, artifact for Mtb FBA screen; GDH-TPI coupled enzyme counterscreen, NADH absorbance; inhibition, % at 4.8 µM; hit rate 1.2% among 360,000; AID 588335; in the data active = inhibition above about 30%
BoNT-A LC inh2 = inhibitors of Botulinum neurotoxin A light chain protease; multiplex microsphere protease substrate cleavage, flow cytometry; inhibition, % at 10 µM; hit rate 0.17% among 360,000; AID 588499
Anthrax LF inh2 = inhibitors of Bacillus anthracis lethal factor protease | hit rate 0.12% among 360,000 | inhibition, % at 10 µM | multiplex microsphere protease cleavage assay, LF | AID 588501
Numbers stand for hits; . = inactive; ? = inconclusive; / = no result given; + = active, no number. An excerpt weighted towards active compounds, which were near 6.7% of everything screened. Rule as the data show it, unless noted: active = inhibition above about 30%; inconclusive = no clear call, values can overlap the other calls; inactive = below that.

SMILES | Bead autofluor | BoNT-F LC inh | FBA Mtb inh | GDH-TPI counter | BoNT-A LC inh2 | Anthrax LF inh2
Cc1ccc(NC(=O)C2CCCN2C(=O)c2cccs2)cc1C (stereo unspecified) | / | / | . | . | / | /
Nc1ncnc(Nc2cc(C(F)(F)F)cc(C(F)(F)F)c2)n1 | . | . | . | . | . | .
Cc1ccc(S(=O)(=O)N2CCN(CC(=O)N/N=C\c3ccccn3)CC2)cc1 | . | . | . | . | . | .
Cc1c(C(=O)N2CCC3(CC2)OCCO3)sc2ncnc(N(C)c3ccccc3)c12 | . | . | . | . | . | .
CCOC(=O)c1c(C)c(C(=O)NCCN2CCOCC2)c(C)n1CC | 17127 | . | . | . | . | .
CC(C)C(NS(=O)(=O)c1cccs1)C(=O)NCc1ccccc1 (stereo unspecified) | . | . | . | . | . | .
CCC(Sc1ccc2nnc(CCNS(=O)(=O)c3ccc(OC)cc3)n2n1)C(=O)OC (stereo unspecified) | . | . | . | . | . | .
COc1ccccc1NC(=O)c1nnn(CC(=O)Nc2ccccc2)c1N | . | . | . | . | . | .
CCN1CCN(CCNC(=O)CCCCCn2c(=O)[nH]c3cc(C(=O)OC)ccc3c2=O)CC1 | 23054 | . | . | . | . | .
O=C(c1ccccc1)c1coc2ccc(O)c(CN3CCOCC3)c12 | . | . | . | . | . | .
COCC(=O)/C=C1\Sc2ccccc2N1C | . | . | . | 37 | . | .
CCCCOCCCNc1ncnc2c1[nH]c1ccccc12 | 23545 | . | . | . | . | .
O=C(Cc1ccc2c(c1)OCCO2)N1CCN(S(=O)(=O)c2cccs2)CC1 | . | . | . | . | . | .
Cc1ccc(C2Oc3ccccc3C3=C2C(c2cccs2)n2ncnc2N3)cc1 (stereo unspecified) | . | . | . | . | . | .
COc1cc(CNC2CCCCCC2)cc(OC)c1OC | 22719 | . | . | . | . | .
O=C(COC(=O)c1ccccc1Br)NCCc1ccc(F)cc1 | . | 42.8 | . | . | . | .
NC(=O)Nc1ccc(Oc2c(F)c(F)c(F)c(F)c2F)cc1 | . | . | . | . | . | .
CCOc1ccc(NC(=O)c2nnn(CC(=O)Nc3ccccc3OC)c2N)cc1 | . | 36.0 | . | . | . | .
CC(=O)Nc1ccc(C(=O)Nc2nc(-c3cccnc3)cs2)cc1 | . | . | . | . | . | .
COc1ccc(C(=O)COC(=O)c2cnc(C)cn2)c(OC)c1 | . | . | . | . | . | .
Cc1ccc(OCCn2c(C)c(/C=N/n3cnnc3)c3ccccc32)cc1 | . | ? | . | 31 | . | .
O=C(OCCOc1cccc(Cl)c1)c1ccc(F)c(S(=O)(=O)N2CCOCC2)c1 | . | . | . | . | . | .
O=C(N/N=C1\CCS(=O)(=O)c2ccc(F)cc21)c1ccc(O)cc1 | . | . | . | 46 | . | .
Cc1cc(C)nc(NS(=O)(=O)c2ccc(N3C(=O)C4C5C=CC(C5)C4C3=O)cc2)n1 (stereo unspecified) | . | . | . | . | . | .
CCOc1ccccc1N1CCN(Cc2ccc(Br)s2)CC1 | . | . | . | . | . | .
SMILES | Bead autofluor | BoNT-F LC inh | FBA Mtb inh | GDH-TPI counter | BoNT-A LC inh2 | Anthrax LF inh2
COc1ccc2c(CC(=O)N[C@@H](Cc3c[nH]c4ccccc34)C(=O)O)cc(=O)oc2c1 | . | . | . | . | . | .
O=S1(=O)N=C(N/N=C/C=C/c2ccccc2)c2ccccc21 | . | . | . | 39.8 | . | .
COc1ccc(S(=O)(=O)Nc2ccccc2SC)cc1C | 23520 | . | . | . | . | .
CC(Oc1ccc(Cl)cc1)C(=O)Nc1ccc(S(=O)(=O)Nc2nccs2)cc1 (stereo unspecified) | . | . | 107 | . | . | .
CCOc1ccccc1-n1c(C)cc(C=O)c1C | . | . | . | . | . | .
NC(=S)N/N=C/c1ccc(-c2ccc(SC(F)F)cc2)o1 | . | ? | . | 44.8 | . | .
Cc1cc(C)c(NC(=O)Cn2nnc(C(=O)NCc3ccco3)c2N)c(C)c1 | . | . | . | 33 | . | .
COc1ccc(/C=N/NC(=O)c2cc(C)oc2C)cc1OCc1ccccc1 | . | . | . | 32.4 | . | .
COc1ccccc1Cn1c(C)c(C(=O)NCc2ccc(C#N)cc2)sc1=O | . | . | . | . | . | .
CCC1CCCCN1CCCNC(=O)COc1cc(=O)n(C)c2ccccc12 (stereo unspecified) | 20141 | . | . | . | . | .
O=C1CC(c2ccc3c(c2)OCCO3)Oc2ccccc21 (stereo unspecified) | . | . | . | . | . | .
O=C(NCCSc1ccc(Cl)cc1)c1ccco1 | 21843 | . | . | . | . | .
Brc1ccc(-c2nnc(-c3cccnc3)o2)cc1 | . | ? | . | . | . | .
CCCc1nnc(NC(=O)C(=O)NCCN(C)C)s1 | / | / | . | 31.0 | / | /
O=C(COC(=O)/C=C/c1ccc(S(=O)(=O)N2CCOCC2)cc1)NCc1ccccc1 | . | . | . | . | . | .
N#CCCN(CCC#N)C(=O)c1ccc2c(c1)OCO2 | 20717 | . | . | . | . | .
CCOC(=O)c1cnn2c(N)c(C#N)nnc12 | . | . | . | . | . | .
Cc1ccc(OCC(=O)NNC(=O)CCC(=O)NCc2ccccc2)cc1 | 22071 | . | . | . | . | .
CCOC(=O)c1c(C)oc2c1c(CN1CCN(CCO)CC1)c(O)c1ccccc12 | . | . | . | . | . | .
CCC(Sc1ncccc1C(=O)OCCN1CCCC1=O)C(=O)NCc1ccco1 (stereo unspecified) | 20951 | . | . | . | . | .
COc1ccc(/C=N/OCC(=O)NC(c2ccccc2)c2ccccc2)c(OC)c1 | . | . | . | . | . | .
COc1ccccc1-c1cccc2nccn12 | . | . | 128 | . | . | .
CC(C)OC(=O)/C(=C\C=C\c1ccccc1)NC(=O)c1ccccc1 | . | . | . | 45.6 | . | .
CN(C)c1ccc(C(=O)Nc2cccc(S(=O)(=O)NC3=NCCCCC3)c2)cc1 | . | . | . | 30.8 | . | .
Cc1cccc2nc(-c3ccco3)c(Nc3ccccc3)n12 | . | . | 121 | . | . | .
SMILES | Bead autofluor | BoNT-F LC inh | FBA Mtb inh | GDH-TPI counter | BoNT-A LC inh2 | Anthrax LF inh2
Cc1cc(C(=O)NCc2ccccc2)no1 | . | . | . | . | . | .
CC(NC(=O)c1ccc(NS(C)(=O)=O)cc1)c1ccccc1 (stereo unspecified) | . | . | . | . | . | .
COc1cccc(-n2nnc3c(=O)n(CC(=O)N4CCC(Cc5ccccc5)CC4)cnc32)c1 | 24394 | . | . | . | ? | .
CCc1ccc(CNc2ccc3c(c2)ncn3CC)cc1 | . | ? | . | . | . | .
CC1(C)CC(N2CCN(c3ccccc3)CC2)=CC(=[N+]2CCCC2)C1 | . | . | . | 45 | . | .
CC(C)CC(=O)N1CCN(C(=O)c2ccco2)CC1 | . | . | . | . | . | .
